Screens deposited in PubChem by The Scripps Research Institute Molecular Screening Center.
The list is not random: actives were taken first. Their share in the collection is about 2.3%.
CHO-K1 Ca PAM: nonselective calcium activators in parental CHO-K1 cells, primary screen, counter-screen for M1 PAM project, cell-based, Fluo-8 calcium fluorescence, full deck, 1536-well. ATP EC20; 0% at ATP EC20, 100% at ATP max. AID 602247, 2012. activation, % at 3 µM. 360,000 compounds, 0.02% hits;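 active = activation above the run cutoff, the mean activation of all test compounds plus 3 SD, cut at about 40% in these data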;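 note: peak over basal fluorescence ratio in a 140 s read after ATP addition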
CHRM1 PAM: human M1 muscarinic receptor positive allosteric modulators, primary screen, CHO-K1 cells, Fluo-8 calcium fluorescence, 1536-well; activation, % at 3 µM; 360,000 compounds, 0.088% hits; CHO-K1 hM1, ACh EC20; 0% = ACh EC20, 100% = maximal ACh; in the data active = activation above about 19%, passing the limit was not always enough
Target sequence (P11229 whole entry, looked up): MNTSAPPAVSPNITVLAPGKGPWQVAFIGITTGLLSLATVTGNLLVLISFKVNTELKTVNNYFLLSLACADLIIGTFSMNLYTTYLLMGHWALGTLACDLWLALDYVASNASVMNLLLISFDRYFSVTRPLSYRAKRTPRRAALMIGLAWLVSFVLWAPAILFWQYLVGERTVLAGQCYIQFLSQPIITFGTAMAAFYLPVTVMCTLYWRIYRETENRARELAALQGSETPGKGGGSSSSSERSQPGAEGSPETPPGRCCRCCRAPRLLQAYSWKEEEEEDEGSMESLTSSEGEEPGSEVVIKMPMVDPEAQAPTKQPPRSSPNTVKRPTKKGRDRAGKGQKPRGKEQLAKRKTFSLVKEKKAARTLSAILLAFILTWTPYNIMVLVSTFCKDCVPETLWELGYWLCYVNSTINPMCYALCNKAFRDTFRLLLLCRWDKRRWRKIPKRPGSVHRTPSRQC
CHO-K1 Ca antag: nonselective inhibitor or artifact in parental CHO-K1 cells; AID 602250; inhibition, % at 3 µM; 360,000 compounds, 0.6% hits; ATP-induced calcium, Fluo-8 fluorescence;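 active = inhibition above a per-plate cutoff, the plate's mean sample inhibition plus 3 SD, cut at about 24% in these data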
CHRM1 agonist: human M1 muscarinic receptor agonists, primary screen, Fluo-8 calcium fluorescence, CHO-K1 cells, HTS. activation, % at 3 µM. 360,000 compounds, 0.33% hits. Muscarinic acetylcholine receptor M1 (Homo sapiens), P11229. AID 588814, 2011. CHO-K1 hM1, agonist mode; 0% DMSO, 100% acetylcholine EC100;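 active = activation above the run's mean compound activation plus 3 SD, cut at about 16% in these data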;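 note: peak over basal fluorescence ratio within a 140 s kinetic read after compound addition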
M1 ag parental: counter-screen for M1 agonists: effect in parental CHO-K1 cells; Fluo-8 calcium fluorescence; scaled to maximal ATP response, vehicle zero; activation, % at 3 µM; 360,000 compounds, 0.48% hits; AID 602248, 2012; in the data active = activation above about 15%;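 note: untransfected CHO-K1 host cells lacking M1 receptor as counterscreen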
CHRM1 antagonist: human M1 muscarinic receptor antagonists, primary screen, CHO-K1 cells, Fluo-8 calcium fluorescence, 1536-well | Muscarinic acetylcholine receptor M1 (Homo sapiens), P11229 | CHO-K1 hM1, ACh EC80 antagonist | inhibition, % at 3 µM | 360,000 compounds, 1.3% hits | AID 588852, 2011;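 active = percent inhibition above its own plate's cutoff, namely the mean of that plate's compound wells plus 3 SD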;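 note: peak over basal fluorescence ratio during 140 s after agonist addition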
Large screens that a line does not name were inactive.

O=C(Nc1ccc(Cl)cc1)OC1CN2CCC1CC2 (stereo not given)	none
CCCCn1nnnc1C(CCSC)N1CCC2(CC1)C(=O)NCN2c1ccccc1 (stereo not given)	none
O=C(Nc1ccccc1F)OC1CN2CCC1CC2 (stereo not given)	none
CCOC(=O)[C@]12Cc3c(cc(OC)c(OC)c3OC)[C@H]1N(CCC(=O)OC)C(=O)c1ccccc12	none (no result: CHRM1 PAM, CHRM1 agonist, CHRM1 antagonist)
COc1cccc(C(=O)C2CCCN(Cc3ccc4nonc4c3)C2)c1 (stereo not given)	none
COc1cccc(C(=O)C2CCCN(Cc3cccc4c3OCO4)C2)c1 (stereo not given)	CHRM1 antagonist 65
CN(Cc1cccc(-c2ccncc2)c1)C(=O)Oc1ccc([N+](=O)[O-])cc1	none (no result: CHRM1 PAM, CHRM1 agonist, CHRM1 antagonist)
O=c1[nH]c(=S)n(-c2ccccc2Cl)c(O)c1C=NCCN1CCNCC1	CHRM1 agonist 39
O=C(C[N+]12CCC(CC1)C(OC(=O)c1ccccc1)C2)c1ccc([N+](=O)[O-])cc1 (stereo not given)	none
O=C(Nc1cccc(Cl)c1)OCC#CCN1CCCC1	CHRM1 agonist 45, CHRM1 antagonist 62
Clc1ccc2c(c1)C(c1ccccc1Cl)=NCc1nnc(N3CCN(CCSc4ccccc4)CC3)n1-2	none
C=C(C)CC1(CC)C(=O)NC(=S)NC1=O	none
CC(C)Oc1cccc(C(=O)C2CCCN(Cc3ccon3)C2)c1 (stereo not given)	M1 ag parental 19
O=c1[nH]c(=O)n(CCc2ccccc2)c(O)c1C=NCCCn1ccnc1	CHO-K1 Ca antag 62
O=c1[nH]c(=O)n(Cc2ccccc2)c(O)c1C=NCCN1CCNCC1	CHRM1 antagonist 33
COc1ccc(CN2CCCC(C(=O)c3cccc(Cl)c3)C2)cc1 (stereo not given)	CHRM1 antagonist 42
COc1ccc(Cl)cc1C(=O)C1CCCN(CCO)C1 (stereo not given)	none
O=C(Nc1ccccc1Cl)OC1CN2CCC1CC2 (stereo not given)	CHRM1 antagonist 54
CCOC(=O)[C@]12Cc3cc(C)ccc3[C@H]1N(C)C(=O)c1cc(OC)ccc12	none (no result: CHRM1 PAM, CHRM1 agonist, CHRM1 antagonist)
Cc1c2ccncc2c(C)c2c1[nH]c1ccccc12	none
COc1ccc(C(=O)C2CCCN(Cc3ccon3)C2)c(OC)c1 (stereo not given)	none
O=c1oc2ccccc2c(O)c1[C@H]1c2ccc(O)cc2Oc2c1c(=O)oc1ccccc21	none
CC1C(=O)CC2(C(C)C)CC12 (stereo not given)	none
Cc1cc(Cl)ccc1C(=O)C1CCCN(C2CCSCC2)C1 (stereo not given)	CHRM1 antagonist 84
CS(=O)(=O)c1ccc(C2=C(CNC(=O)c3nccs3)[C@H]3CC[C@@H](C2)N3Cc2ccco2)cc1	none
CN(C)C1CCc2[nH]c3c(F)cc(F)cc3c2C1 (stereo not given)	CHRM1 antagonist 35
CC(C)N1C(=O)NC(=O)C2(Cc3cc([N+](=O)[O-])ccc3N(C)C2c2ccccc2)C1=O (stereo not given)	M1 ag parental 25
CCN(CC)P(=O)(c1n(CC)cc[n+]1CC)N(CC)CC	CHO-K1 Ca antag 32
COc1ccc(C(=O)C2CCCN(Cc3ccsc3)C2)cc1OC (stereo not given)	none
O=C(c1ccc(C(F)(F)F)cc1)C1CCCN(C2CCSCC2)C1 (stereo not given)	CHRM1 antagonist 57
Cc1cccc(CN2CCCC(C(=O)c3ccc(C(F)(F)F)cc3)C2)n1 (stereo not given)	none
CC1CCN(C(=O)C(C)Cl)CC1 (stereo not given)	M1 ag parental 16
COc1ccccc1C1=NCc2nnc(C)n2-c2ccc(Cl)cc21	CHO-K1 Ca antag 31
CN1CCN(CC#CCOc2ccc(Cl)cc2)CC1	none
CN1C2CCC1CC(OC(=O)c1ccc(Cl)cc1)C2 (stereo not given)	CHRM1 antagonist 77
CCN(CC)c1ccc(CNCCc2ccc(F)cc2)cc1	CHRM1 antagonist 30
N=c1sccn1Cc1ccccc1F	CHRM1 agonist 17
CCOC(=O)[C@]12Cc3ccc4ccccc4c3[C@H]1N(Cc1ccccc1)C(=O)c1ccccc12	none (no result: CHRM1 PAM, CHRM1 agonist, CHRM1 antagonist)
CCOC(=O)[C@]12Cc3cc(Cl)ccc3[C@H]1N(C1CCCCC1)C(=O)c1ccccc12	none (no result: CHRM1 PAM, CHRM1 agonist, CHRM1 antagonist)
CN1c2ccc([N+](=O)[O-])cc2CC2(C(=O)NC(=O)NC2=O)C1c1ccccc1 (stereo not given)	none
CCOC(=O)CNC(=O)N1Cc2cc(N3CCOCC3)ccc2-n2nncc2C1	none
Clc1ccc2c(c1)C(c1ccccc1Cl)=NCc1nnc(N3CCN(CCOc4ccccc4)CC3)n1-2	CHO-K1 Ca PAM 64
COC(=O)[C@@H]1N=C(c2ccc(OC)cc2)O[C@]12C(=O)N(C)c1cccc(Cl)c12	none (no result: CHRM1 PAM, CHRM1 agonist, CHRM1 antagonist)
C=C(C)[C@@]12OC3(c4ccccc4)O[C@@H]1C1[C@@H]4O[C@]4(CO)[C@@H](O)[C@]4(O)C(=O)C(C)=C[C@H]4[C@@]1(O3)[C@H](C)[C@H]2OC(=O)/C=C/C=C/c1ccccc1 (stereo not given in full)	CHRM1 antagonist 43
CC1CCCN(C(=O)CCl)C1 (stereo not given)	none
CC1CCC(NCCc2ccc3c(c2)OCO3)CC1 (stereo not given)	CHRM1 antagonist 34
COc1ccc(CNCCc2ccc(Cl)cc2Cl)cc1	none
CN(C)P(=NC(=S)c1cccn1C)(N(C)C)N(C)C	CHRM1 antagonist 33
COc1ccc(C(=O)C2CCCN(CC3CCCCC3)C2)cc1OC (stereo not given)	CHRM1 antagonist 78
N#Cc1ccc(NC(=S)N2Cc3ccccc3-n3nncc3C2)cc1	none
Clc1ccc(CCNCc2ccncc2)c(Cl)c1	M1 ag parental 16
c1ccc2c(c1)[nH]c1cnccc12	CHO-K1 Ca antag 25
COc1ccc(CN2CCCC(C(=O)c3ccc(Cl)cc3)C2)c(OC)c1 (stereo not given)	CHRM1 antagonist 39
O=C(Nc1cccc(Cl)c1)OC1CN2CCC1CC2 (stereo not given)	CHO-K1 Ca antag 45, M1 ag parental 16
CCC(CO)(C(=O)OC1C[N+]2(C)CCC1CC2)c1ccccc1 (stereo not given)	CHRM1 antagonist 99
CCC1([N+](=O)[O-])COP(N)(=O)OC1 (stereo not given)	none
Cc1ccc(-n2c(=O)[nH]c3ccccc3c2=O)cc1[N+](=O)[O-]	none
